Results published in PubChem BioAssay (NCATS).
Inconclusive results are not listed. The source made the active and inactive calls. The call rests on the fitted dose curve; in most records, active means well fitted curve in the direction sought with a large enough effect; inconclusive means small, poorly fitted or top-dose-only effect, or another doubt; inactive means no such curve, though single readings can be large; an effect the other way counts as inactive or inconclusive.

Assays:
[1] = Cellular Toxicity (caspase-3) Hek293 (AID 664);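 further: cells exposed to compound for 16 h at 37 °C before readout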
Method in brief: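 Cells plated, 5 hr at 37 °C; compounds added; 16 hr at 37 °C; Caspase-Glo 3/7 reagent, 20 min RT; luminescence read. Activation expressed relative to DMSO and 100 uM tamoxifen, AC50 by Hill model.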

[2] = Cellular Toxicity (caspase-3) N2a (AID 665);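 further: compound exposure lasted 16 h at 37 °C before readout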
Method in brief: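 N2a cells, 1500/well, 5 h settle at 37 °C; cpd 16 h, 37 °C; Caspase-Glo 3/7, 1 h RT; luminescence. Norm: DMSO = 0, 10 uM staurosporine = 100%. AC50, Hill fit.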

[3] = Cellular Toxicity (caspase-3) Renal Proximal Tubule (AID 667);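 further: cells exposed to compound for 16 hours at 37 °C before detection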
Method in brief: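 Caspase-Glo 3/7 read-out, rat primary kidney proximal tubule cells. Compound exposure 16 h, 37 °C; detection after 1 h at RT. Activity scaled to DMSO and 10 uM staurosporine.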

[4] = Cell Viability - LYMP2-001 (AID 921);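 further: cells exposed to compound for 24 h at 37 °C; nearly all actives have a fitted effect of over 70% in size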; further: potency means the concentration at half of the fitted maximal effect
Method in brief: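 A lymphoblastoid cell line of human origin was treated with library compounds across a concentration series for 24 hours, and viable cell number was estimated from ATP-driven luciferase light output. Hill modeling gave AC50.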

[5] = biological target: Cytochrome P450 3A4 (Homo sapiens) (UniProt P08684); assay: qHTS Assay for Inhibitors and Substrates of Cytochrome P450 3A4 (AID 884); further: series mostly up to about 57 µM; nearly all actives have a fitted effect of over 50% in size
Chain of Cytochrome P450 3A4 (Homo sapiens) (P08684 whole entry, looked up): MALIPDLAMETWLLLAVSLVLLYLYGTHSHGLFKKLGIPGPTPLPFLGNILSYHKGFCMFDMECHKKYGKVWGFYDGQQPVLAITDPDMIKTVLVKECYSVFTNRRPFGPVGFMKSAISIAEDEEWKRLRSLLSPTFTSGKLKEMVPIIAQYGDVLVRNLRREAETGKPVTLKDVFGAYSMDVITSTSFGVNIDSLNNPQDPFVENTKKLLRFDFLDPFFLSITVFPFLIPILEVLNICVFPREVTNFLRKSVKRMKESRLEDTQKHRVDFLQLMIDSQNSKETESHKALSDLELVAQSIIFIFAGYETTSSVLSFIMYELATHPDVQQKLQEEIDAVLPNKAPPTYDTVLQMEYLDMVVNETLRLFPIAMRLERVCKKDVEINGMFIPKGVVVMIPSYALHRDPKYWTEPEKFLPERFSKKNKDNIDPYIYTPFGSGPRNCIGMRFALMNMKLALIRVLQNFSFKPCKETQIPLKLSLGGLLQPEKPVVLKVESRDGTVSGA
Method in brief: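 20 nM human CYP3A4 with 25 uM Luciferin-PPXE (at KM) in 200 mM KPO4, preincubated 10 min with compound; NADPH regeneration started a 60 min RT reaction. Luciferin detected by luminescence, normalized to 57 uM ketoconazole as full inhibition.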

[6] = biological target: Cytochrome P450 3A4 (Homo sapiens) (UniProt P08684); assay: qHTS Assay for Activators of Cytochrome P450 3A4 (AID 885); further: nearly all actives have a fitted effect of over 65% in size; further: potency means the concentration at half of the fitted maximal effect
Method in brief: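 Quantitative HTS format: compounds preincubated with 20nM human CYP3A4 and Luciferin-PPXE substrate at KM, reaction started by NADPH regeneration, stopped after 60 min, luciferase luminescence read 20 min later.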

[7] = Confirmation and Secondary Assay for Modulators of Hemoglobin Beta Chain Splicing at IVS2 654 locus (AID 910);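 further: HeLa cells stably carrying EGFP split by mutant beta-globin IVS2-654 intron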
Method in brief: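 HeLa cells stably expressing EGFP interrupted by β-globin IVS2-654 intron, seeded overnight in Opti-MEM/2% FCS, then treated 2 days at 37 °C. Restored splicing read as total peak GFP intensity per well by laser scanning cytometry (488 nm excitation, 500–520 nm emission); 500 nM antisense PNA as control.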

[8] = Confirmation and Secondary Assay for Modulators of Hemoglobin Beta Chain Splicing at IVS2 705 locus (AID 930);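 further: HeLa cells stably expressing the EGFP-705 splicing reporter; GFP fluorescence per well restored by corrected splicing of the IVS2-705 intron in EGFP; series mostly up to about 46 µM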
Method in brief: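 HeLa IVS2-705 EGFP reporter cells, 500/well, compound 2 d at 37C; correct splicing yields fluorescent EGFP. Control: 500 nM antisense PNA. Read-out: total peak GFP intensity.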

[9] = MultiTox-Fluor Cytotoxicity Assay - LYMP1-001 - Dead Cells (AID 946); further: potency means the concentration at half of the fitted maximal effect
Method in brief: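 In this qHTS, 15 uM tetraoctylammonium bromide defined 100% and DMSO defined basal activity. Lymphoblastoid cells (LYMP1-001, 2500 per well) received compound for 16 hr at 37 C before a fluorogenic dead-cell substrate readout at 485/520 nm.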

[10] = biological target: Guanine nucleotide-binding protein G(i) subunit alpha-1 (Homo sapiens) (UniProt P63096); assay: qHTS Assay for Inhibitors of RGS12 GoLoco Motif Activity (Green Fluorophore) (AID 879);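 further: negative values mean loss of peptide binding seen as reduced polarization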
Chain of Guanine nucleotide-binding protein G(i) subunit alpha-1 (Homo sapiens) (P63096 whole entry, looked up): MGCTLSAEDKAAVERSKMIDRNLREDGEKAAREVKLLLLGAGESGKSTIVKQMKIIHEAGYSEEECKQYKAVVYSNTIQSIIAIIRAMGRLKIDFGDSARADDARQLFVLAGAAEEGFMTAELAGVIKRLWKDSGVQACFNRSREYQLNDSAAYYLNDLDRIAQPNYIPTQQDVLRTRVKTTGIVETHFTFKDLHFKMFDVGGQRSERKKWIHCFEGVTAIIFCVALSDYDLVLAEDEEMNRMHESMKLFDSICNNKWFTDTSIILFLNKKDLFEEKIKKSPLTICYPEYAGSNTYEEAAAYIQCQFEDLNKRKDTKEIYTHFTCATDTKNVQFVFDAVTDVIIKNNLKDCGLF
Method in brief: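 Fluorescence polarization assay: 50 nM Gαi1 with 10 nM FITC-labeled RGS12 GoLoco peptide in 10 mM Tris pH 7.5, 150 mM NaCl, 0.1 mM GDP, 0.05% NP40, 10 min at room temperature with compound.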

[11] = qHTS Assay for Identification of Small Molecule Agonists for Thrombopoietin (TPO) Signaling Pathway (AID 917)
Method in brief: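 IL-3-dependent murine pro-B Ba/F3 cells, stably transfected with human TPO receptor and GpIIb-promoter luciferase, are incubated 24 hrs at 37 C with test compound and 26 pM TPO; luciferase signal is read after 10 min at room temperature.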

[12] = biological target: Pyruvate kinase (Leishmania mexicana) (UniProt Q27686); assay: qHTS Validation Assay for Inhibitors of Leishmania Mexicana Pyruvate Kinase (AID 945)
Chain of Pyruvate kinase (Leishmania mexicana) (Q27686 2-499 E452W): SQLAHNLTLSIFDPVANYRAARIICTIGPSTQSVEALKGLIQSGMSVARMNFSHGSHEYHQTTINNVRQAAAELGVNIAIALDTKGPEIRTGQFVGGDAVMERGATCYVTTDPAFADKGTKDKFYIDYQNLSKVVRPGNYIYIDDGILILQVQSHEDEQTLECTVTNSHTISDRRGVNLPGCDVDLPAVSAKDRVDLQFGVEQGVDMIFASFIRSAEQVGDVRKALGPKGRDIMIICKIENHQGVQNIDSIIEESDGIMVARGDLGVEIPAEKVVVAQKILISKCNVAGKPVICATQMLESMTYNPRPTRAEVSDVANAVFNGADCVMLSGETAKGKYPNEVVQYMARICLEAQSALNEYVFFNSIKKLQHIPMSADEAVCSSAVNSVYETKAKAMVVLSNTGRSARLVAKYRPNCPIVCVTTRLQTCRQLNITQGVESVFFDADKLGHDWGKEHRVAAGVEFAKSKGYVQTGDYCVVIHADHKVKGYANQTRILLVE
Method in brief: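 Eight-point qHTS titrations; enzyme 0.2 nM LmPYK (E451W mutant); substrates 0.5 mM PEP, 0.1 mM ADP; 7 mM MgCl2; 1 h room temperature; PKLight luminescence normalized to neutral control.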

[13] = biological target: Muscarinic acetylcholine receptor M1 (Rattus norvegicus) (UniProt P08482); assay: qHTS Assay for Antagonists of Acetylcholine Muscarinic M1 Receptor: Kinetic Measurement of Intracellular Calcium Response (AID 943);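 further: Fluo-4 calcium signal as peak divided by basal fluorescence over 4 min; series mostly up to about 35 µM; nearly all actives have a fitted effect of over 75% in size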
Chain of Muscarinic acetylcholine receptor M1 (Rattus norvegicus) (P08482 whole entry, looked up): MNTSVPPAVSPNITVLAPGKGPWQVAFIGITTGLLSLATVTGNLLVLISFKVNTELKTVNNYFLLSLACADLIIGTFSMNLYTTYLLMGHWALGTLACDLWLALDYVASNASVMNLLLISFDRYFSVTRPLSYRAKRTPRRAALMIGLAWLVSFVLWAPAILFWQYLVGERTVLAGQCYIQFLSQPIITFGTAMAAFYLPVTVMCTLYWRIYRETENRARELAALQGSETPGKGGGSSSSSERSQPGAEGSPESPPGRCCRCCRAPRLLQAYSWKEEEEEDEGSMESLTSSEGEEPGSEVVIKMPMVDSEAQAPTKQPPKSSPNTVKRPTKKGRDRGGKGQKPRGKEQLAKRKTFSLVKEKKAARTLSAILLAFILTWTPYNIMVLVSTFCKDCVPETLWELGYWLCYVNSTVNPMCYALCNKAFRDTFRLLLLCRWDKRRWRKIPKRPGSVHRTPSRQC
Method in brief: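 Rat M1-CHO cells, 2000/well, overnight → Fluo-4 no-wash dye with probenecid, 1 h 37C → compound 10 min, room temp → basal read 6 s → carbachol EC80 (100 nM) → 4 min kinetic read; peak/basal.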

[14] = biological target: Muscarinic acetylcholine receptor M1 (Rattus norvegicus) (UniProt P08482); assay: qHTS Assay for Antagonists of Acetylcholine Muscarinic M1 Receptor: Measurement of IP-One Response (AID 944); further: nearly all actives have a fitted effect of over 75% in size
Method in brief: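 M1-CHO (rat), 2000 cells/well, overnight recovery; cpd 10 min; carbachol EC80 (200 nM), 30 min, HEPES buffer + 50 mM LiCl pH 7.4; IP-One HTRF, Ex 337, Em 620/665 nm.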

[15] = Cellular Toxicity (caspase-3) NIH 3T3 (AID 666)
Method in brief: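 Luminescence from aminoluciferin released by caspase-3/7 cleavage of a peptide substrate served as read-out. Mouse fibroblast NIH 3T3 cells were exposed to compounds over a concentration range for 16 hours, and AC50 values came from standard Hill modelling.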

Measured: Potency

CCCCCCCCCCCC[N+](C)(C)CCOc1ccccc1
inactive: [1] | [2] | [3]
active: [4] 31.6 µM

Oc1ccc2[nH]cc(CCCCN3CC=C(c4ccccc4)CC3)c2c1
active: [6] 3.98 µM
inactive: [5]

CC[n+]1c(-c2ccccc2)c2cc(N)ccc2c2ccc(N)cc21
inactive: [1] | [2] | [3] | [6] | [7] | [8]
active: [4] 7.94 µM | [9] 39.8 µM

COc1ccc(C(=O)N2CCCC2=O)cc1
inactive: [10] | [7] | [11] | [8] | [12]

C[C@H](N)[C@H](O)c1ccc(O)c(O)c1
inactive: [10] | [13] | [14] | [12]

CNC(=O)Oc1cccc2ccccc12
inactive: [1] | [2] | [15] | [3] | [5] | [4] | [9]

COP(=O)(OC)OC=C(Cl)Cl
inactive: [1] | [2] | [15] | [3] | [4] | [9]
